Out of some 5,500 compounds screened, about 2,000 (36%) were called active. Not shown: some 18% with an inconclusive outcome. Cut-off read from the data, not from the text of the source: active = normalized growth mostly below about 0.91 (no sharp cut-off); inconclusive = no clear call, values can overlap the other calls; inactive = mostly above about 0.92. Some of the results follow.
Experiment: chemical genetic growth profiling, strain panel (AID 1159580);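 note: tested at 20 µM; growth read once vehicle control cultures reached saturation at 30 °C; 1 = growth at the plate median or of vehicle wells; lower values mean less growth of the strain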
Settings: growth OD
[1] = S. cerevisiae deletion strains, locus YDL101C, strain DUN1, hits give low values
[2] = S. cerevisiae deletion strains, locus YHR030C, strain SLT2, hits give low values

Measured: normalized growth

CCSc1ncccc1C(=O)N[C@@H](CCSC)C(=O)OC
inactive: S. cerevisiae deletion strains, locus YAL013W, strain DEP1, hits give low values 0.994 | S. cerevisiae deletion strains, locus YBR229C, strain ROT2, hits give low values 0.996 | [1] 0.98 | S. cerevisiae deletion strains, locus YDR150W, strain NUM1, hits give low values 0.906 | S. cerevisiae deletion strains, locus YEL061C, strain CIN8, hits give low values 1.02 | S. cerevisiae deletion strains, locus YGR078C, strain PAC10, hits give low values 0.993 | S. cerevisiae deletion strains, locus YGR229C, strain SMI1, hits give low values 1 | [2] 0.979 | S. cerevisiae deletion strains, locus YHR087W, strain rtc3, hits give low values 1 | S. cerevisiae deletion strains, locus YJR043C, strain POL32, hits give low values 0.98 | S. cerevisiae deletion strains, locus YJR075W, strain HOC1, hits give low values 1.01 | S. cerevisiae deletion strains, locus YKL190W, strain CNB1, hits give low values 1.01 | S. cerevisiae deletion strains, locus YLR039C, strain RIC1, hits give low values 1 | S. cerevisiae deletion strains, locus YLR058C, strain SHM2 (second series), hits give low values 1.01 | S. cerevisiae deletion strains, locus YLR085C, strain ARP6, hits give low values 1.04 | S. cerevisiae deletion strains, locus YLR262C, strain YPT6, hits give low values 1.02 | S. cerevisiae deletion strains, locus YML094W, strain GIM5, hits give low values 1.03 | S. cerevisiae deletion strains, locus YMR219W, strain ESC1, hits give low values 1.01 | S. cerevisiae deletion strains, locus YMR263W, strain SAP30, hits give low values 1.01 | S. cerevisiae deletion strains, locus YMR307W, strain GAS1, hits give low values 1.02 | S. cerevisiae deletion strains, locus YNL153C, strain GIM3, hits give low values 0.999 | S. cerevisiae deletion strains, locus YNL298W, strain CLA4 (second series), hits give low values 1.01 | S. cerevisiae deletion strains, locus YNL322C, strain KRE1, hits give low values 1.01 | S. cerevisiae deletion strains, locus YNR030W, strain Alg12, hits give low values 0.997 | S. cerevisiae deletion strains, locus YOL006C, strain TOP1, hits give low values 1 | S. cerevisiae deletion strains, locus YPL055C, strain LGE1, hits give low values 1.09 | S. cerevisiae deletion strains, locus YPL241C, strain CIN2, hits give low values 1.01 | S. cerevisiae deletion strains, locus YPR135W, strain CTF4, hits give low values 0.91 | S. cerevisiae strains, strain wild type, hits give low values 1

Cc1ccc(Sc2ncccc2NS(=O)(=O)c2ccc(Cl)cc2)cc1
inactive: S. cerevisiae deletion strains, locus YAR019C, strain CDC15, hits give low values 0.933 | S. cerevisiae deletion strains, locus YBL105C, strain PKC1, hits give low values 0.924 | S. cerevisiae deletion strains, locus YBR135W, strain CKS1, hits give low values 0.935 | S. cerevisiae deletion strains, locus YBR136W, strain MEC1, hits give low values 0.922 | S. cerevisiae deletion strains, locus YBR160W, strain CDC28, hits give low values 0.934 | S. cerevisiae deletion strains, locus YDL017W, strain CDC7, hits give low values 0.937 | S. cerevisiae deletion strains, locus YDL028C, strain MPS1, hits give low values 0.932 | [1] 0.947 | S. cerevisiae deletion strains, locus YDL108W, strain KIN28, hits give low values 0.919 | S. cerevisiae deletion strains, locus YDL132W, strain cdc53, hits give low values 0.932 | S. cerevisiae deletion strains, locus YDL214C, strain PRR2, hits give low values 0.852 | S. cerevisiae deletion strains, locus YDR052C, strain DBF4, hits give low values 0.952 | S. cerevisiae deletion strains, locus YDR054C, strain cdc34, hits give low values 0.922 | S. cerevisiae deletion strains, locus YDR226W, strain ADK1, hits give low values 0.938 | S. cerevisiae deletion strains, locus YDR477W, strain SNF1, hits give low values 0.881 | S. cerevisiae deletion strains, locus YER123W, strain YCK3, hits give low values 0.823 | S. cerevisiae deletion strains, locus YER133W, strain GLC7, hits give low values 0.855 | S. cerevisiae deletion strains, locus YFL009W, strain cdc4, hits give low values 0.935 | S. cerevisiae deletion strains, locus YFL029C, strain CAK1, hits give low values 0.931 | S. cerevisiae deletion strains, locus YFR003C, strain YPI1, hits give low values 0.929 | S. cerevisiae deletion strains, locus YFR019W, strain FAB1, hits give low values 0.923 | S. cerevisiae deletion strains, locus YFR028C, strain CDC14, hits give low values 0.926 | S. cerevisiae deletion strains, locus YGR040W, strain KSS1, hits give low values 0.858 | S. cerevisiae deletion strains, locus YGR052W, strain FMP48, hits give low values 0.907 | S. cerevisiae deletion strains, locus YGR092W, strain DBF2, hits give low values 0.826 | S. cerevisiae deletion strains, locus YHR079C, strain IRE1, hits give low values 0.87 | S. cerevisiae deletion strains, locus YHR082C, strain KSP1, hits give low values 0.845 | S. cerevisiae deletion strains, locus YHR205W, strain SCH9, hits give low values 0.852 | S. cerevisiae deletion strains, locus YIL147C, strain SLN1, hits give low values 0.917 | S. cerevisiae deletion strains, locus YJL095W, strain BCK1, hits give low values 0.909 | S. cerevisiae deletion strains, locus YJL128C, strain PBS2, hits give low values 0.88 | S. cerevisiae deletion strains, locus YJL157C, strain FAR1, hits give low values 0.856 | S. cerevisiae deletion strains, locus YJR016C, strain ILV3, hits give low values 0.919 | S. cerevisiae deletion strains, locus YJR066W, strain TOR1 (second series), hits give low values 0.851 | S. cerevisiae deletion strains, locus YJR066W, strain TOR1, hits give low values 0.882 | S. cerevisiae deletion strains, locus YKL048C, strain ELM1, hits give low values 0.888 | S. cerevisiae deletion strains, locus YKL067W, strain YNK1, hits give low values 0.894 | S. cerevisiae deletion strains, locus YKL101W, strain HSL1, hits give low values 0.884 | S. cerevisiae deletion strains, locus YKL193C, strain SDS22, hits give low values 0.932 | S. cerevisiae deletion strains, locus YKL203C, strain TOR2, hits give low values 0.928 | S. cerevisiae deletion strains, locus YLR133W, strain CKI1, hits give low values 0.894 | S. cerevisiae deletion strains, locus YLR403W, strain SFP1, hits give low values 0.861 | S. cerevisiae deletion strains, locus YML070W, strain DAK1, hits give low values 0.849 | S. cerevisiae deletion strains, locus YMR001C, strain CDC5, hits give low values 0.928 | S. cerevisiae deletion strains, locus YMR205C, strain PFK2 (second series), hits give low values 0.888 | S. cerevisiae deletion strains, locus YMR277W, strain FCP1, hits give low values 0.934 | S. cerevisiae deletion strains, locus YNL006W, strain LST8, hits give low values 0.947 | S. cerevisiae deletion strains, locus YNL020C, strain ARK1, hits give low values 0.879 | S. cerevisiae deletion strains, locus YNL161W, strain CBK1, hits give low values 0.929 | S. cerevisiae deletion strains, locus YNL183C, strain NPR1, hits give low values 0.897 | S. cerevisiae deletion strains, locus YNL207W, strain RIO2, hits give low values 0.924 | S. cerevisiae deletion strains, locus YNL222W, strain SSU72, hits give low values 0.933 | S. cerevisiae deletion strains, locus YNL307C, strain MCK1 (second series), hits give low values 0.885 | S. cerevisiae deletion strains, locus YOL078W, strain AVO1, hits give low values 0.94 | S. cerevisiae deletion strains, locus YOL136C, strain PFK27, hits give low values 0.854 | S. cerevisiae deletion strains, locus YOR061W, strain CKA2, hits give low values 0.85 | S. cerevisiae deletion strains, locus YOR119C, strain RIO1, hits give low values 0.912 | S. cerevisiae deletion strains, locus YOR231W, strain MKK1, hits give low values 0.891 | S. cerevisiae deletion strains, locus YOR329C, strain SCD5, hits give low values 0.929 | S. cerevisiae deletion strains, locus YPL031C, strain PHO85, hits give low values 0.866 | S. cerevisiae deletion strains, locus YPL153C, strain RAD53, hits give low values 0.863 | S. cerevisiae deletion strains, locus YPL204W, strain HRR25, hits give low values 0.884 | S. cerevisiae deletion strains, locus YPL209C, strain IPL1, hits give low values 0.934 | S. cerevisiae deletion strains, locus YPR025C, strain CCL1, hits give low values 0.933 | S. cerevisiae deletion strains, locus YPR106W, strain ISR1, hits give low values 0.925 | S. cerevisiae deletion strains, locus YPR111W, strain DBF20, hits give low values 0.924 | S. cerevisiae deletion strains, strain NNK1, hits give low values 0.92 | S. cerevisiae deletion strains, strain TSCII, hits give low values 0.928
active: [2] 0.839 | S. cerevisiae deletion strains, locus YLR113W, strain HOG1, hits give low values 0.809 | S. cerevisiae deletion strains, locus YPL256C, strain CLN2, hits give low values 0.827
